BoNT-F LC inh = inhibitors of Botulinum neurotoxin F light chain protease; Multiplex microsphere protease cleavage assay, flow cytometry; inhibition, % at 10 µM; 360,000 compounds, 0.22% hits; AID 588497; in the data active = inhibition above about 35%, passing the limit was not always enough; inconclusive = no clear call, values can overlap the other calls; also: plate controls were buffer without enzyme for full effect and enzyme alone for no effect
Vc quorum ag = quorum light induction in luxS cqsA deficient V. cholerae | V. cholerae BH1578 lux reporter, luminescence, 6 h | activation, % at 18.7 µM | 350,000 compounds, 0.16% hits; in the data active = activation mostly above about 9.7%, no sharp cut-off; inconclusive = no clear call, values can overlap the other calls; inactive = mostly below about 3.7%
BJeLR lethal = kills HRASV12-expressing BJeLR cells; BJeLR (HRASV12) viability, CellTiter-Glo ATP luminescence, 48 h; inhibition, % (concentration not given with the values); 300,000 compounds, 0.17% hits; in the data active = inhibition above about 50%; inconclusive = no clear call, values can overlap the other calls
Bead autofluor = flagged as autofluorescent in microsphere protease counterscreen | compound autofluorescence counterscreen, microsphere flow cytometry; stronger effect = higher value | fluorescence intensity (concentration not given with the values) | 360,000 compounds, 3.1% hits; in the data active = fluorescence intensity above about 16000; inconclusive = no clear call, values can overlap the other calls
Anthrax LF inh2 = inhibitors of Bacillus anthracis lethal factor protease; inhibition, % at 10 µM; AID 588501; multiplex microsphere protease cleavage assay, LF; P15917; 360,000 compounds, 0.12% hits; also: plate controls were buffer without enzyme for full effect and enzyme alone for no effect
BoNT-A LC inh2 = inhibitors of Botulinum neurotoxin A light chain protease; multiplex microsphere protease substrate cleavage, flow cytometry; inhibition, % at 10 µM; 360,000 compounds, 0.17% hits; AID 588499; also: plate controls were buffer without enzyme for full effect and enzyme alone for no effect
* = called active by the depositor. Compounds with a hit are over-represented: about 3.7% of the library has one in this group of screens. Rule as the data show it, unless noted: active = inhibition above about 30%; inconclusive = no clear call, values can overlap the other calls; inactive = below that.

CCOC(=O)[C@]12CCC=C1N(Cc1cccc3ccccc13)C(=O)[C@H](CC(=O)NCCc1ccccc1OC)C2 was read as BoNT-F LC inh -5.7, Bead autofluor 6676, Anthrax LF inh2 -14.7 and BoNT-A LC inh2 -0.9.
For O=C(CCn1c(=S)[nH]c2cc3c(cc2c1=O)OCO3)NCCc1ccccc1Cl the results were BoNT-F LC inh -1.1, Vc quorum ag -0.6, Bead autofluor 3068, Anthrax LF inh2 2.1 and BoNT-A LC inh2 0.5.
For O=C(CC[C@H]1O[C@@H](n2ccc(=O)[nH]c2=O)[C@H](O)[C@@H]1O)NCCc1c[nH]c2ccccc12 the results were BoNT-F LC inh 1.7, Bead autofluor 5405, Anthrax LF inh2 -0.2 and BoNT-A LC inh2 -0.2.
N#CC1=C(N)C(C#N)(C#N)C(c2cccnc2)C2CN(C(=O)OCc3ccccc3)CC=C12 (configuration not stated) was read as BoNT-F LC inh 3.3, BJeLR lethal -15.1, Bead autofluor 2454, Anthrax LF inh2 -4.9 and BoNT-A LC inh2 -0.2.
Cc1nc2ncnn2c(C)c1CCC(=O)N1CCOCC1 was read as BoNT-F LC inh 5.2, Vc quorum ag 6.2, BJeLR lethal -5.8, Bead autofluor 22539*, Anthrax LF inh2 -4.7 and BoNT-A LC inh2 1.5.
For CN(N=Nc1nc[nH]c1C(N)=O)C1CCCCC1 the results were BoNT-F LC inh -7.5, Bead autofluor 4119, Anthrax LF inh2 -6.0 and BoNT-A LC inh2 1.5.
Screening Fc1cccc(CO/N=C/c2c(-c3ccccc3)nc3ccc(Cl)cn23)c1 returned BoNT-F LC inh -3.7, Vc quorum ag -2.5, BJeLR lethal -4.7, Bead autofluor 16783*, Anthrax LF inh2 -0.3 and BoNT-A LC inh2 -1.0.
O=C(O)c1cc[c]([Hg][Cl])cc1 was read as BoNT-F LC inh -4.2, Vc quorum ag inactive, Bead autofluor 9321, Anthrax LF inh2 -22.5 and BoNT-A LC inh2 60.3*.
For COc1ccc(CN(CCCn2cnc3c(OC)ncnc32)CCCn2cnc3c(OC)ncnc32)cc1 the results were BoNT-F LC inh -4.8, Vc quorum ag -0.4, Bead autofluor 3759, Anthrax LF inh2 -7.5 and BoNT-A LC inh2 -0.1.
CCCCN(C)c1c(C)nc2ccc(C(=O)NCc3ccc4c(c3)OCO4)cn12 was read as BoNT-F LC inh 0.1, Vc quorum ag -3.0, Bead autofluor 3567, Anthrax LF inh2 -6.7 and BoNT-A LC inh2 -0.2.
`CC(c1ccc2ccccc2c1)c1ccccc1C(=O)O` (configuration not stated) gave BoNT-F LC inh 3.0, Vc quorum ag -4.8, Bead autofluor 4009, Anthrax LF inh2 1.6 and BoNT-A LC inh2 0.1.
CCOC(=O)c1cnc(NCc2ccccc2)nc1C was read as BoNT-F LC inh -1.4, Vc quorum ag -11.1, BJeLR lethal 0.8, Bead autofluor 16359*, Anthrax LF inh2 -2.7 and BoNT-A LC inh2 -0.2.
`Cc1cccc(NC(=S)NNC(=O)c2csc3c2CCCC3)c1` gave BoNT-F LC inh -5.8, Vc quorum ag inactive, BJeLR lethal 0.3, Bead autofluor 16967*, Anthrax LF inh2 -2.5 and BoNT-A LC inh2 -4.1.
Screening O=S(=O)(Nc1cc(Cl)ccn1)c1ccc(Cl)cc1 returned BoNT-F LC inh -5.7, Vc quorum ag -0.1, BJeLR lethal -1.7, Bead autofluor 17683*, Anthrax LF inh2 -2.1 and BoNT-A LC inh2 -4.1.
O=C(/C=C/c1ccccc1Cl)NCCc1ccccc1 was read as BoNT-F LC inh -1.7, Vc quorum ag inactive, BJeLR lethal 11.6, Bead autofluor 21242*, Anthrax LF inh2 -0.2 and BoNT-A LC inh2 inconclusive.
`CN(c1ccccc1)S(=O)(=O)c1cccc(NC(=O)CN2CCCc3ccccc32)c1` gave BoNT-F LC inh -7.5, Vc quorum ag -0.4, BJeLR lethal -2.7, Bead autofluor 20032*, Anthrax LF inh2 -10.4 and BoNT-A LC inh2 0.4.
`CCCn1c(=O)c2ccccc2n2c(SCC(=O)NCc3cccs3)nnc12` gave BoNT-F LC inh 34.1, Vc quorum ag -5.0, BJeLR lethal 4.3, Bead autofluor 3805, Anthrax LF inh2 4.6 and BoNT-A LC inh2 1.7.

Bioassay records from PubChem BioAssay.
